Laboratory results published in PubChem BioAssay AID1159580 (chemical genetic matrix, 2015).
About 2,000 (36%) of roughly 5,500 compounds were called active. Another 18% or so got no clear call; they are omitted. No stated cut-off is given here; in the data, active means normalized growth mostly below about 0.91 (no sharp cut-off); inconclusive means no clear call, values can overlap the other calls; inactive means mostly above about 0.92. The list shows a part of the results.

Assay: chemical genetic growth profiling, strain panel (AID 1159580);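 further: tested at 20 µM; growth read once vehicle control cultures reached saturation at 30 °C; 1 = growth at the plate median or of vehicle wells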
Conditions: S. cerevisiae deletion strains, growth OD

Measured: normalized growth

C[C@]12C[C@H](O)[C@H]3[C@@H](CCC4=CC(=O)CC[C@@]43C)[C@@H]1CC[C@@H]2C(=O)CO
inactive: locus YAL040C, strain CLN3, stronger effect = lower value 1.05 | locus YDR150W, strain NUM1, stronger effect = lower value 1 | locus YDR363W, strain ESC2, stronger effect = lower value 0.999 | locus YER002W, strain NOP16, stronger effect = lower value 1.01 | locus YGR078C, strain PAC10, stronger effect = lower value 1 | locus YNL175C, strain NOP13, stronger effect = lower value 1.02 | locus YNL197C, strain WHI3, stronger effect = lower value 1.02 | locus YNL224C, strain SQS1, stronger effect = lower value 1.02 | locus YOR083W, strain WHI5 (second series), stronger effect = lower value 1.02 | locus YPL241C, strain CIN2, stronger effect = lower value 1
